# From PubChem
# SW480 rerep: A quantitative high throughput screen for small molecules that induce DNA re-replication in SW480 colon adenocarcinoma cells; Potency, µM (doses to about 46.1 µM), for the others: top-dose re-replication activation, hits mostly activators; 340,000 compounds, 1.8% hits; SW480 DNA re-replication, Hoechst DNA content imaging, 48 h; further: % of control where 0% means no effect; nearly all actives have a fitted effect of over 55% in size
#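 Per well, 250 cells were exposed to pinned compound for 48 hr. Nuclear DNA was visualised with Hoechst (40 min, 37 C) and total object intensity recorded by fluorescence scanning.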
# KB-V1 MDR tox: qHTS assay for MDR1-selective chemotherapeutics: Primary screen using the drug-selected MDR subline cells KB-V1; AID 1347076, 2019; KB-V1 MDR cells viability, CellTiter-Glo, 72 h; Potency, µM (doses to about 46.1 µM), most hits filed as cytotoxic; 400,000 compounds, 3.4% hits; further: on the % scale 0 is the no-effect control and ±100 the full control effect; nearly all actives have a fitted effect of over 60% in size
#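 Luminescent ATP read-out (CellTiter-Glo, 10 min) measures survival of drug-selected KB-V1 MDR cells after 72 h, 37 degrees C compound exposure. Medium: phenol-red-free DMEM, 10% FBS. Values from fitted concentration-response curves.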
# ELG1 repair inh: qHTS screen for small molecules that inhibit ELG1-dependent DNA repair in human embryonic kidney (HEK293T) cells expressing luciferase-tagged ELG1; HEK293T ELG1-luciferase reporter, luminescence, 16 h; DNA damage induced by 5-fluorouridine; Potency, µM (highest dose often 46.1 µM), without a hit: top-dose activity change, negative = inhibition, actives largely listed as inhibitors; 330,000 compounds, 2.3% hits; AID 504467, 2011; further: on the % scale 0 is the no-effect control and ±100 the full control effect; nearly all actives have a fitted effect of over 55% in size
#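 DMSO vehicle served as the neutral condition. Each well held 2,000 cells given 5-fluorouridine plus compound; after 16 hr at 37 °C/5% CO2, ONE-Glo was added and luciferase measured 30 min later.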
# MCF10A rerep: A quantitative high throughput screen for small molecules that induce DNA re-replication in MCF 10a normal breast cells; MCF 10A DNA re-replication, Hoechst nuclear intensity, 48 h; Potency, µM (top dose mostly 46.1 µM), for inactives: top-dose activity, positive = re-replication, actives largely listed as activators; 350,000 compounds, 2.9% hits; further: % of control where 0% means no effect; nearly all actives have a fitted effect of over 50% in size
# KB-3-1 tox: qHTS assay for MDR1-selective chemotherapeutics: Primary screen using the parental adenocarcinoma cell KB-3-1. KB-3-1 viability, CellTiter-Glo ATP luminescence, 72 h. Potency, µM (highest dose often 46.1 µM), hits mostly cytotoxic. 400,000 compounds, 1.4% hits; further: on the % scale 0 is the no-effect control and ±100 the full control effect; nearly all actives have a fitted effect of over 60% in size
#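 Cytotoxicity in the drug-sensitive parental line KB-3-1 was scored as loss of CellTiter-Glo luminescence following 72 h incubation with compound. Values come from curve fitting of normalized concentration-response data.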
# * = called active by the depositor; i = inactive; u = inconclusive; x = not tested or not shown; [ ] = remark or other dose. Rows were chosen to be rich in hits. Some 8.1% of all compounds tested hit in one or more screens of this group. The call rests on the fitted dose curve; in most records, active means well fitted curve in the direction sought with a large enough effect; inconclusive means small, poorly fitted or top-dose-only effect, or another doubt; inactive means no such curve, though single readings can be large; an effect the other way counts as inactive or inconclusive. Potency means the concentration at half of the fitted maximal effect.
SMILES,SW480 rerep,KB-V1 MDR tox,ELG1 repair inh,MCF10A rerep,KB-3-1 tox
Cc1cc(C(C)(C)C)cc(CN2CCN(S(=O)(=O)c3cccs3)CC2)c1O,x,i,x,x,i
CCC(CC)C(=O)N1N=C(c2ccc(NS(C)(=O)=O)cc2)CC1c1ccc(C)cc1 (stereo not drawn),-11%,18µM*,u,4%,i
Cc1c(Cl)cccc1NC(=O)CSc1ncnc2c1cnn2CCc1ccccc1,-1%[9.22 µM],i,23%,10µM*,i
Cc1ccc(-c2csc(NC(=O)CSc3nnc4c(n3)[nH]c3ccccc34)n2)cc1,u,u,u,16µM*,u
CCN1CCN(c2nc3c(c(=O)[nH]c(=O)n3C)n2CCSc2nc3ccccc3s2)CC1,-2%,i,u,-5%,i
O=[N+]([O-])c1ccc(N2CCOCC2)cc1NC(c1ccccc1)c1ccccc1,1%,16µM*,0%,14%,i
Cc1cc(C)nc(N2CCCC(C(=O)NCCc3cccc(F)c3)C2)n1 (stereo not drawn),-8%,18µM*,-6%,-1%,i
COc1ccc(C(=O)N/N=C(/C)c2ccc(N3CCCCC3)cc2)cc1,-4%,i,13%,0%,i
COc1ccc(Cl)cc1NC(=O)c1[nH]c(C)c(C(C)=O)c1C,-28%,i,20%,-10%,i
COc1ccc(NC(=O)Cc2ccc(Cl)c(Cl)c2)cn1,3%,i,8%,0%,i
Oc1cccc(/C=N/N=C/c2cccc(O)c2O)c1O,12%,u,u,13%,u
CCc1nc(N)nc(N)c1-c1ccc(N(C)Cc2ccccc2)c([N+](=O)[O-])c1,22%,1.8µM*,x,14%,4.1µM*
COc1ccc(-n2c(C)cc(C(=O)COC(=O)c3ccc(O)cc3O)c2C)cc1,-3%,u,u,u,u
O=C(Cc1cccs1)Nc1nnc(SCC(=O)N2CCCCC2)s1,2%,i,-1%,-12%,i
CCC(=O)Nc1c(C#N)c2nc3ccccc3nc2n1-c1ccc(C)cc1,u,u,x,23µM*,i
Cc1cn(C(=O)c2ccccc2)c(=S)n1-c1ccc(Br)cc1,19%,15µM*,-11%,u,i
COc1ccc(C(C(=O)NCC2CCCO2)N(Cc2ccco2)C(=O)c2snc(C(N)=O)c2N)cc1OC (stereo not drawn),3%,i,-28%,-1%,i
Cc1ccc(-c2csc(N(CCO)CCCn3c(C(F)(F)F)nc4ccccc43)n2)cc1,u,i,u,u,u
C[C@H]1[C@H](C)CC[C@]2(C)CC[C@]3(C)C(=CC(=O)C4[C@@]5(C)CC[C@H](O)C(C)(C)C5CC[C@]43C)[C@H]12 (stereo partly drawn),-14%[9.22 µM],i,16%,u,i
COc1ccc(NC(=O)CSc2cc(C)ccc2C)cn1,-5%,i,-7%,1%,i
COc1ccccc1-c1cc(C(=O)N/N=C/c2sccc2C)c2ccccc2n1,3%,i,12µM*,u,u
CC(C)(C)[C@H]1C=C(C(=O)Nc2ccccc2)O[C@@H](OCc2ccc(CO)cc2)C1,5%,i,u,u,i
O=[N+]([O-])c1cccc2ccc(/C=C/c3ccc(Cl)cc3)nc12,-7%,u,u,2%,i
CSCCC(NS(=O)(=O)c1ccc(C)cc1)C(=O)N1CCCCCCC1 (stereo not drawn),-3%,16µM*,1%,-3%,i
Cc1cc(NC(=O)c2c(C)noc2C)no1,u,i,0%,16µM*,i
SMILES,SW480 rerep,KB-V1 MDR tox,ELG1 repair inh,MCF10A rerep,KB-3-1 tox
CCN(CC)c1ccc(/C=N/NC(=O)c2cccc(S(=O)(=O)N3CCOCC3)c2)c(O)c1,u,u,u,15µM*,7.3µM*
O=C(NN=Cc1c(O)ccc2ccccc12)c1ccc2c(c1)OCO2,21µM*,u,u,12µM*,u
Cn1c(SCC(=O)N2CCN(c3ccccc3)CC2)nnc1-c1cc2ccccc2o1,-1%,i,13µM*,1%,23µM*
CC1CCCC(C)N1CCCNC(=O)Cn1ncc2c([nH]c3ccccc32)c1=O (stereo not drawn),23%,i,1%,2%,i
Cc1c(NC(=O)CN2C(=O)C(=O)c3ccccc32)c(=O)n(-c2ccccc2)n1C,-6%,i,3%,4%,i
COCCCNC(=O)c1ccc(-n2nc(C(F)(F)F)cc2-c2cccs2)cc1,-7%,u,u,3%,i
CCOC(=O)c1sc(NC(=O)CSc2nnc(Cc3ccccc3)o2)c(C#N)c1C,-11%,u,-5%,9%,i
CCOC(=O)c1cc2c(C)n(-c3ccc(C)cc3)c(C)c2ccc1=O,u,5.8µM*,u,12%,21µM*
COC1=C(Nc2ccccc2)C(=O)c2ccccc2C1=O,u,u,1%,23%,21µM*
CC[C@]1(O)CC2CN(CCc3c([nH]c4ccccc34)[C@@](C(=O)OC)(c3cc4c(cc3OC)N(C)[C@H]3[C@@](O)(C(=O)OC)[C@H](OC(C)=O)[C@]5(CC)C=CCN6CC[C@]43[C@@H]65)C2)C1 (stereo partly drawn),0.75µM*,u,x,u,0.023µM*
COc1ccc(C2C(C(=O)N3CCCCC3)c3ccccc3C(=O)N2C)cc1 (stereo not drawn),u,u,-2%,12µM*,i
O=C(N=NC(=O)c1ccc2c(O)n(C3CCCCC3)c(O)c2c1)c1cccnc1,-12%,i,3%,-2%,i
Cc1ccc(C(=O)c2cc([N+](=O)[O-])ccc2N2CCOCC2)cc1,3.7µM*,0.82µM*,u,3.7µM*,2.1µM*
CCc1nnc(NC(=O)c2ccc(S(=O)(=O)N3CCc4ccccc4C3)cc2)s1,0%,i,1%,1%,i
COc1ccc(OC)c(Nc2nc(N)nc(CSc3nnc(-c4ccncc4)o3)n2)c1,x,x,2%,x,x
CCOc1ccc(CN2CCN(Cc3[nH]c4ccccc4c3C)CC2CCO)cc1 (stereo not drawn),23µM*,u,u,u,u
CN(C)S(=O)(=O)c1cccc(NC(=O)c2ccc3c(c2)S(=O)(=O)N=C2CCCCCN23)c1,x,x,-13%,x,x
CSc1nc(C)cc(OCC(=O)N/N=C/c2ccccc2O)n1,u,i,u,5.2µM*,5.8µM*
O=[N+]([O-])c1ccccc1-c1ccc(C(=S)N2CCCC2)o1,8.2µM*,i,u,-22%,i
CCOC(=O)C1=C(C)N(c2ccc(OC)cc2)C(=O)/C1=C\c1ccc(O)c(OCC)c1,1%,i,-11%,u,i
CCOC(=O)c1c(NC(=O)c2ccccc2)sc2c1CCc1ccccc1-2,u,i,-7%,21µM*,i
